# Assay results published in PMC5540273 (PLoS ONE, 2017).
# Tested on: T1, DLK
# T1 construct: gene MAP3K12
# Conditions: concentration: 1 μM, replicates: in singlicate; n = 1
# 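Further: KINOMEscan kinase panel screen.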
row,Compound,%Inh
1,COc1cc2c(cc1OC[C@@H](O)CO)ncc1c3ccc(C#N)cc3[nH]c21,65%
2,COc1ccc(Nc2ncc(C#N)c(Nc3ccccc3C(N)=O)n2)cc1N1CCN(C)CC1.Cl [GSK1558669],97.8%
3,Cc1cccc(-c2nc(-c3ccc(S(C)(=O)=O)cc3)sc2-c2ccncc2)c1,0%
4,COc1cc(Nc2nccc(N3CCC(NC(=O)c4cccc(NC(C)=O)c4)C3)n2)cc(OC)c1OC (stereo not shown) [GSK1379754],62%
5,Cc1ccc(NC(=O)c2ccnc(N3CCN(C)CC3)c2)cc1-c1ccc(C(=O)NCC2CC2)cc1 [GW775604],0%
6,CSc1ccc(-c2cc3ncnc(SCC(=O)O)c3s2)cc1,44%
7,c1ccc(-c2cc(-c3c[nH]nc3-c3ccccn3)ccn2)cc1 [GW576604],26%
8,O=C(Nc1n[nH]c2cc(-c3cccc(F)c3)ccc12)C1CC1 [SB-735464],0%
9,Cc1c(Cn2c(C)nn3c(=O)cc(N4CCOC(C)C4)nc23)cccc1C(F)(F)F (stereo not shown) [GSK2344444],0%
10,Cc1nnc(-c2ccc3ncc(-c4ccc(S(C)=O)cc4)n3c2)o1 (stereo not shown),0%
11,CN(C(=O)c1ccc(-c2cc(-c3c[nH]nc3-c3ccccn3)ccn2)cc1)C1CCOCC1 [GW810083],14%
12,Fc1ccc(-c2ncn(CCCN3CCOCC3)c2-c2ccccn2)cc1 [SB-211742],20%
13,COc1cc2c(cc1OCCN1CCN(C)CC1)ncc1c3ccc(C#N)cc3[nH]c21,78%
14,O=C(c1ccc(-c2cc(-c3c[nH]nc3-c3ccccn3)ccn2)cc1)N1CCOCC1 [GW812171],0%
15,CC(=O)Nc1ccc(COc2ccc(Nc3ccnc4cc(-c5ccccn5)ccc34)cc2)cc1.Cl [GW440148],71%
16,O=C(NOCC1CC1)c1ccc(F)c(F)c1Nc1ccc(I)cc1Cl,1%
17,COc1ccc(Nc2nccc(N3CCC(NC(=O)Nc4cc(C)ccc4C)C3)n2)cc1 (stereo not shown) [GSK1379741],0%
18,Cc1ccc(C(=O)NCC(N)=O)cc1-n1c(C)cc(OCc2ccc(F)cc2F)c(Br)c1=O,0%

row,Compound,%Inh
1,Cl.Nc1ncnc2occ(-c3ccc(NC(=O)Nc4cc(C(F)(F)F)ccc4F)cc3)c12 [SB-707548],21%
2,Nc1nc(-c2ccc3c(N)n[nH]c3c2)cc(N2CCCC2)n1 [GSK2227430],0%
3,CN(C1=C(c2ccccc2)C(=O)NC1=O)c1ccccc1 [SB-334860],9%
4,CN1c2ccc(CNc3ccc(F)cc3)cc2-c2c(cnn2C)S1(=O)=O,0%
5,COc1ccc(S(=O)(=O)NC2CCN(c3cc(C)nc(Nc4cccc(C#N)c4)n3)CC2)cc1.O=C(O)C(F)(F)F [GSK1653539],0%
6,O=c1cc(N2CCOCC2)nc2n(Cc3cccc(Cl)c3Cl)c(C3CC3)nn12 [GSK2358994],0%
7,N#Cc1ccc(-c2cc(-c3c[nH]nc3-c3ccccn3)ccn2)cc1 [GW693028],40%
8,O=C(Nc1cccc(-c2nn3ncccc3c2-c2ccnc(Nc3cccc(C(F)(F)F)c3)n2)c1)c1c(F)cccc1F [GSK299495],41%
9,CCc1ccnc(/C=C/c2n[nH]c3cc(Sc4ccccc4C(=O)NC)ccc23)c1,30%
10,Nc1nccc(-c2c(-c3ccc(F)cc3)ncn2C2CCN(CC(F)(F)F)CC2)n1 [SB-236560],17%
11,Cc1cn2c(=O)cc(N3CCOCC3)nc2n1Cc1cccc(Cl)c1Cl [GSK2334006],21%
12,COc1ccc(COc2cc(-n3cnc4ccccc43)sc2C(N)=O)cc1 [GSK1024304],25%
13,Fc1ccc(-c2ncn(CCCN3CCOCC3)c2-c2cccnc2)cc1 [SB-211743],0%
14,CN1c2ccc(NCc3ccc(F)cc3)cc2-c2c(cnn2C)S1(=O)=O,0%
15,O=C(NCCNc1ccnc(Nc2ccc(F)cc2)n1)c1cc2ccccc2s1 [GSK1379874],33%
16,Cc1cccc(-c2nc(Nc3ccc4ncsc4c3)c3ccccc3n2)n1 [GW867588],0%
17,NCC(NC(=O)c1cc(-c2cn[nH]c2)c(-c2ccnc3[nH]ccc23)s1)c1ccccc1.O=C(O)C(F)(F)F.O=C(O)C(F)(F)F (stereo not shown) [GSK1325775],37%

# Tested on: T2, DMPK2
# T2 construct: gene CDC42BPG
# Conditions: concentration: 1 μM, replicates: in singlicate; n = 1
row,Compound,%Inh
1,COc1cc2c(cc1OC[C@@H](O)CO)ncc1c3ccc(C#N)cc3[nH]c21,0%
2,COc1ccc(Nc2ncc(C#N)c(Nc3ccccc3C(N)=O)n2)cc1N1CCN(C)CC1.Cl [GSK1558669],89%
3,Cc1cccc(-c2nc(-c3ccc(S(C)(=O)=O)cc3)sc2-c2ccncc2)c1,53%
4,COc1cc(Nc2nccc(N3CCC(NC(=O)c4cccc(NC(C)=O)c4)C3)n2)cc(OC)c1OC (stereo not shown) [GSK1379754],0%
5,Cc1ccc(NC(=O)c2ccnc(N3CCN(C)CC3)c2)cc1-c1ccc(C(=O)NCC2CC2)cc1 [GW775604],0%
6,CSc1ccc(-c2cc3ncnc(SCC(=O)O)c3s2)cc1,0%
7,c1ccc(-c2cc(-c3c[nH]nc3-c3ccccn3)ccn2)cc1 [GW576604],0%
8,O=C(Nc1n[nH]c2cc(-c3cccc(F)c3)ccc12)C1CC1 [SB-735464],0%
9,Cc1c(Cn2c(C)nn3c(=O)cc(N4CCOC(C)C4)nc23)cccc1C(F)(F)F (stereo not shown) [GSK2344444],0%
10,Cc1nnc(-c2ccc3ncc(-c4ccc(S(C)=O)cc4)n3c2)o1 (stereo not shown),0%
11,CN(C(=O)c1ccc(-c2cc(-c3c[nH]nc3-c3ccccn3)ccn2)cc1)C1CCOCC1 [GW810083],0%
12,Fc1ccc(-c2ncn(CCCN3CCOCC3)c2-c2ccccn2)cc1 [SB-211742],0%
13,COc1cc2c(cc1OCCN1CCN(C)CC1)ncc1c3ccc(C#N)cc3[nH]c21,0%
14,O=C(c1ccc(-c2cc(-c3c[nH]nc3-c3ccccn3)ccn2)cc1)N1CCOCC1 [GW812171],0%
15,CC(=O)Nc1ccc(COc2ccc(Nc3ccnc4cc(-c5ccccn5)ccc34)cc2)cc1.Cl [GW440148],2%
16,O=C(NOCC1CC1)c1ccc(F)c(F)c1Nc1ccc(I)cc1Cl,0%
17,COc1ccc(Nc2nccc(N3CCC(NC(=O)Nc4cc(C)ccc4C)C3)n2)cc1 (stereo not shown) [GSK1379741],0%
18,Cc1ccc(C(=O)NCC(N)=O)cc1-n1c(C)cc(OCc2ccc(F)cc2F)c(Br)c1=O,0%

row,Compound,%Inh
1,Cl.Nc1ncnc2occ(-c3ccc(NC(=O)Nc4cc(C(F)(F)F)ccc4F)cc3)c12 [SB-707548],24%
2,Nc1nc(-c2ccc3c(N)n[nH]c3c2)cc(N2CCCC2)n1 [GSK2227430],0%
3,CN(C1=C(c2ccccc2)C(=O)NC1=O)c1ccccc1 [SB-334860],12%
4,CN1c2ccc(CNc3ccc(F)cc3)cc2-c2c(cnn2C)S1(=O)=O,0%
5,COc1ccc(S(=O)(=O)NC2CCN(c3cc(C)nc(Nc4cccc(C#N)c4)n3)CC2)cc1.O=C(O)C(F)(F)F [GSK1653539],0%
6,O=c1cc(N2CCOCC2)nc2n(Cc3cccc(Cl)c3Cl)c(C3CC3)nn12 [GSK2358994],0%
7,N#Cc1ccc(-c2cc(-c3c[nH]nc3-c3ccccn3)ccn2)cc1 [GW693028],0%
8,O=C(Nc1cccc(-c2nn3ncccc3c2-c2ccnc(Nc3cccc(C(F)(F)F)c3)n2)c1)c1c(F)cccc1F [GSK299495],92.6%
9,CCc1ccnc(/C=C/c2n[nH]c3cc(Sc4ccccc4C(=O)NC)ccc23)c1,0%
10,Nc1nccc(-c2c(-c3ccc(F)cc3)ncn2C2CCN(CC(F)(F)F)CC2)n1 [SB-236560],12%
11,Cc1cn2c(=O)cc(N3CCOCC3)nc2n1Cc1cccc(Cl)c1Cl [GSK2334006],15%
12,COc1ccc(COc2cc(-n3cnc4ccccc43)sc2C(N)=O)cc1 [GSK1024304],7%
13,Fc1ccc(-c2ncn(CCCN3CCOCC3)c2-c2cccnc2)cc1 [SB-211743],0%
14,CN1c2ccc(NCc3ccc(F)cc3)cc2-c2c(cnn2C)S1(=O)=O,0%
15,O=C(NCCNc1ccnc(Nc2ccc(F)cc2)n1)c1cc2ccccc2s1 [GSK1379874],0%
16,Cc1cccc(-c2nc(Nc3ccc4ncsc4c3)c3ccccc3n2)n1 [GW867588],9%
17,NCC(NC(=O)c1cc(-c2cn[nH]c2)c(-c2ccnc3[nH]ccc23)s1)c1ccccc1.O=C(O)C(F)(F)F.O=C(O)C(F)(F)F (stereo not shown) [GSK1325775],89%
